Data: the supplement of paper PMC10849652
Targets with a hit are over-represented here; the source holds about 7,900 in all. About 0.6% of all pairs of compound and target were hits. A number with no mark means an inactive call.

How the values were obtained:
Assay in all cases: log2 fold change, soluble protein after heating vs DMSO (PISA); higher = thermal stabilisation; K562 cells, 10 uM, 30 min; active = over 0.2 and 3.5 SD of the protein, either way, in both replicates (recomputed)
[1] = compound: NC(=O)Nc1cc(-c2cccc(F)c2)sc1C(=O)N[C@H]1CCCNC1
In short: (§1)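 K562 cells (2×10^6 cells/mL) were treated with 10 μM compound for 30 min, and aliquots were heated for 3 min over 48°C-58°C. Pooled aliquots were extracted in PBS with 0.5% NP-40 at 4°C, and the supernatant after 21,000xg for 90 min was measured by TMTpro 16plex LC-MS/MS with channel sums equalised. Reported thermal stability, relative to control samples and from duplicates, is a log2 fold change.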

[2] = compound: NC(=O)c1cnc(N[C@@H]2CCCC[C@@H]2N)nc1Nc1cccc(-n2nccn2)c1
In short: as §1

[3] = compound: NC1(c2ccc(-c3nc4ccn5c(=O)[nH]nc5c4cc3-c3ccccc3)cc2)CCC1
In short: as §1

[4] = compound: NCC(=O)Nc1ccc(-n2nc(C(F)(F)F)cc2-c2ccc3c(ccc4ccccc43)c2)cc1
In short: as §1

entinostat = compound: Nc1ccccc1NC(=O)c1ccc(CNC(=O)OCc2cccnc2)cc1 [entinostat]
In short: as §1

vorinostat = compound: O=C(CCCCCCC(=O)Nc1ccccc1)NO [vorinostat]
In short: as §1

silmitasertib = compound: O=C(O)c1ccc2c(c1)nc(Nc1cccc(Cl)c1)c1ccncc12 [silmitasertib]
In short: as §1

[5] = compound: O=C1NC(=O)C(c2cnc3ccccn23)=C1c1cn2c3c(cc(F)cc13)CN(C(=O)N1CCCCC1)CC2
In short: as §1

citarinostat = compound: O=C(CCCCCCNC(=O)c1cnc(N(c2ccccc2)c2ccccc2Cl)nc1)NO [citarinostat]
In short: as §1

[6] = compound: c1cc(OCCN2CCCCC2)cc(-c2n[nH]c3ccc(-c4nnc[nH]4)cc23)c1
In short: as §1

entospletinib = compound: c1cn2cc(-c3ccc4cn[nH]c4c3)nc(Nc3ccc(N4CCOCC4)cc3)c2n1 [entospletinib]
In short: as §1

Sequence of UniProt Q9ULV3 (Q9ULV3 whole entry, looked up): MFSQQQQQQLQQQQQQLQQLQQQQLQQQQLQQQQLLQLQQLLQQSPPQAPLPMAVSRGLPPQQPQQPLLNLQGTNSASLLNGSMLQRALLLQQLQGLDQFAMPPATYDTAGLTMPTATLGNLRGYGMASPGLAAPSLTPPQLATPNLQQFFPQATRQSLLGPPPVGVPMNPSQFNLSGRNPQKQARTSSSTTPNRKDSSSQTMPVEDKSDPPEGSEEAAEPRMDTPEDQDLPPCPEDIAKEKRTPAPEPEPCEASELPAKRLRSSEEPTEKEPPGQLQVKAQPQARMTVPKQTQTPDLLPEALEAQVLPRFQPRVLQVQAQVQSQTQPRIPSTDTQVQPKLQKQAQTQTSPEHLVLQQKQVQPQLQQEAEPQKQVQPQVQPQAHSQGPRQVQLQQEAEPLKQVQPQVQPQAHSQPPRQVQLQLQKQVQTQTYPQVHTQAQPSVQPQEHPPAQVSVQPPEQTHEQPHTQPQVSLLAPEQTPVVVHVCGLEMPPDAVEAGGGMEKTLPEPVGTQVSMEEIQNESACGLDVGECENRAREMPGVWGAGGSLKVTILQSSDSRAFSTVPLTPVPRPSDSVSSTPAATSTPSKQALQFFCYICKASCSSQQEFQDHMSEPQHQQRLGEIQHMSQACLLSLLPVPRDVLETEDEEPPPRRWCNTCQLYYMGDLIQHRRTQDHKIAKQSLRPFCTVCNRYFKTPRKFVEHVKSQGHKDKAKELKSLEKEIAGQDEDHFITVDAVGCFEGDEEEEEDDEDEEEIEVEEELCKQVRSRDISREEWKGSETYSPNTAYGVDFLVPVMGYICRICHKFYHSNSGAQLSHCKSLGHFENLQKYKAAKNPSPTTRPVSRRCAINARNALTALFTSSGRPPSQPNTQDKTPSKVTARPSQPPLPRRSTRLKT
Sequence of UniProt Q14194 (Q14194 whole entry, looked up): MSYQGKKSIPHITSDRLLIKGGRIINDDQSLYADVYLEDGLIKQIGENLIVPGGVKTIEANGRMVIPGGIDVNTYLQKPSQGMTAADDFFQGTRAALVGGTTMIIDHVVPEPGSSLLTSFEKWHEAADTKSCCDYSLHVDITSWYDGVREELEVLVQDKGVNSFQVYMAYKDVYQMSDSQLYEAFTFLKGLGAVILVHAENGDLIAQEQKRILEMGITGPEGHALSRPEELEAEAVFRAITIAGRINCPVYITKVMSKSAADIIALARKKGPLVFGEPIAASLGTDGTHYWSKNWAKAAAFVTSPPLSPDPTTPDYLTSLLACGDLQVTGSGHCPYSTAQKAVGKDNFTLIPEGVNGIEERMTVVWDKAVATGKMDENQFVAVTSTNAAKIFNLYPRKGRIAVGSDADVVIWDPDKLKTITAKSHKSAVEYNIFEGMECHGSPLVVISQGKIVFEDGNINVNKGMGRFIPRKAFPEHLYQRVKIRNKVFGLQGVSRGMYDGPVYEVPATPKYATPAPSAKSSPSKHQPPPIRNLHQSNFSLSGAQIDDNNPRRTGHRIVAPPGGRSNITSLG
Sequence of UniProt Q9Y2V0 (Q9Y2V0 whole entry, looked up): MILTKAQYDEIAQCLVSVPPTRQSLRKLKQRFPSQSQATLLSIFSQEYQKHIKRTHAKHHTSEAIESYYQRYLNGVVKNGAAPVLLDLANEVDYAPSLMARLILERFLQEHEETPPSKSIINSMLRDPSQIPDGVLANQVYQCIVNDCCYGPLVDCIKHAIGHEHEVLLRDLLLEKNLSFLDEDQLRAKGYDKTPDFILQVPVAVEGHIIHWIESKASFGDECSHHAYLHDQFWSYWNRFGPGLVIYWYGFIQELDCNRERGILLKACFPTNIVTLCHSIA
Sequence of UniProt Q9UBY8 (Q9UBY8 whole entry, looked up): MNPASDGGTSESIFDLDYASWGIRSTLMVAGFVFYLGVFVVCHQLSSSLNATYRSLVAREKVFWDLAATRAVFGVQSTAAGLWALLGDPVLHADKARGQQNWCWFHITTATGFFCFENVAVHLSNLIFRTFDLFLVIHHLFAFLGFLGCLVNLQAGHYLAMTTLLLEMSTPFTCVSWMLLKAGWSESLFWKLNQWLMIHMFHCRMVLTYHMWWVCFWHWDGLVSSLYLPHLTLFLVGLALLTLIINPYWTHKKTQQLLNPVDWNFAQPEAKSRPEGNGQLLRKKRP
Sequence of UniProt Q6ZU80 (Q6ZU80 whole entry, looked up): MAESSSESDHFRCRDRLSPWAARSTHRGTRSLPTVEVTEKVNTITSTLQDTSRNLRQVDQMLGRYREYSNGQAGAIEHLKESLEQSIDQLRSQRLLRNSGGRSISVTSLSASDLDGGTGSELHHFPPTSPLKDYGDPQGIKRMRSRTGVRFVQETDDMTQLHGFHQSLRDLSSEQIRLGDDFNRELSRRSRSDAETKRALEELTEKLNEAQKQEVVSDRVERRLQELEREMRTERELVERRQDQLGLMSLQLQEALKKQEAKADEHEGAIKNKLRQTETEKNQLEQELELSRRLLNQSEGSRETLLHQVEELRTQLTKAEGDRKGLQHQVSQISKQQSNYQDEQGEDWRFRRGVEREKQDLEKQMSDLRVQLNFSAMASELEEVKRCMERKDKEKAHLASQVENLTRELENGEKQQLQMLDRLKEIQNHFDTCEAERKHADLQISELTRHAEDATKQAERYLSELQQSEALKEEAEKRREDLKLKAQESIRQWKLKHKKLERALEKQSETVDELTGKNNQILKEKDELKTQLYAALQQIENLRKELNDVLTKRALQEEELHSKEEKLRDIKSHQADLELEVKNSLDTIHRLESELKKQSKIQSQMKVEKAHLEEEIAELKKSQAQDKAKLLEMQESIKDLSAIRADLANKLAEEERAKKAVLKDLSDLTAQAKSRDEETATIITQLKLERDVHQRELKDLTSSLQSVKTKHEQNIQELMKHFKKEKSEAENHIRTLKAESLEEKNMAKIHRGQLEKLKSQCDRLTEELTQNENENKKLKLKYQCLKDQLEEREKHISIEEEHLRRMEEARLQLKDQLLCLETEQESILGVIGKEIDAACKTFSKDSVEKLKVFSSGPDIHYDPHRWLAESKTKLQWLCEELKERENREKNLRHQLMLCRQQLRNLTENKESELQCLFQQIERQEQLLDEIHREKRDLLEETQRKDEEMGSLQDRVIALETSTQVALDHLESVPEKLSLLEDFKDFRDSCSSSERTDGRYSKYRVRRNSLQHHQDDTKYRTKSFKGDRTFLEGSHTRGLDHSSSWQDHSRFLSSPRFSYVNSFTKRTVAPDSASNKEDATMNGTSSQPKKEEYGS
Sequence of UniProt Q14746 (Q14746 whole entry, looked up): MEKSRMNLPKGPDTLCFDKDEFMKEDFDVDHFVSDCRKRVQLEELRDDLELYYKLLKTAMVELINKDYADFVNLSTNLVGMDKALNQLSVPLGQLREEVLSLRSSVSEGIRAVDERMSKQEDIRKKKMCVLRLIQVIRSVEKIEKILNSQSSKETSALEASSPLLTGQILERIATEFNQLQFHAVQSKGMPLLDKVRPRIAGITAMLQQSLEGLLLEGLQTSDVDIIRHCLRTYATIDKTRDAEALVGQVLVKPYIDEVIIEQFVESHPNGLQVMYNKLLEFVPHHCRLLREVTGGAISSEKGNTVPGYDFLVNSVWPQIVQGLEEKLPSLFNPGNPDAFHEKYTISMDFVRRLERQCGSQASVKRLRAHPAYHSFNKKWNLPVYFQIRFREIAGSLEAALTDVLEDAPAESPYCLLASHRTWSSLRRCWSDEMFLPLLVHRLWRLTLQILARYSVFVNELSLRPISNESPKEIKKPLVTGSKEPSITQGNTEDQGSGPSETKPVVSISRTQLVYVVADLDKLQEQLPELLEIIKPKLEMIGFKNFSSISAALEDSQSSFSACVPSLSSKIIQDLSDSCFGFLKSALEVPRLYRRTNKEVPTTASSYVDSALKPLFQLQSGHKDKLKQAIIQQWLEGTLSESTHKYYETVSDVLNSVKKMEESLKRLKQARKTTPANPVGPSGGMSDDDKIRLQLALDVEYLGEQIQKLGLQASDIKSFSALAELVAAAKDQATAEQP
Sequence of UniProt Q9NZN8 (Q9NZN8 whole entry, looked up): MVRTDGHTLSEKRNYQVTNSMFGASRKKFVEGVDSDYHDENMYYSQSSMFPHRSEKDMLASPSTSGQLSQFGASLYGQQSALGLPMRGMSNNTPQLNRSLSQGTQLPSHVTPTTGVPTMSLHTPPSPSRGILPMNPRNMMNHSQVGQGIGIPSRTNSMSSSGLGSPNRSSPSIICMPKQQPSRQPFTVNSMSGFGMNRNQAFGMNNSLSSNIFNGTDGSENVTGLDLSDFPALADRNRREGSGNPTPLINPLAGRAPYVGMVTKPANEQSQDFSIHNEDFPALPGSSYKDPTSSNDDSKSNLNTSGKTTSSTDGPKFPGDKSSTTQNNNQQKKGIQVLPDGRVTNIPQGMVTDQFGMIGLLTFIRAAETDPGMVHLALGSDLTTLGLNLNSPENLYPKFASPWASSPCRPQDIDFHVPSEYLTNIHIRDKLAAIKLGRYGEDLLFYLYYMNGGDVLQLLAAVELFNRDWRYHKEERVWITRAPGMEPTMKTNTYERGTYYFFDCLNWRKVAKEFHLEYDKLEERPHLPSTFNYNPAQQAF
Sequence of UniProt P67870 (P67870 whole entry, looked up): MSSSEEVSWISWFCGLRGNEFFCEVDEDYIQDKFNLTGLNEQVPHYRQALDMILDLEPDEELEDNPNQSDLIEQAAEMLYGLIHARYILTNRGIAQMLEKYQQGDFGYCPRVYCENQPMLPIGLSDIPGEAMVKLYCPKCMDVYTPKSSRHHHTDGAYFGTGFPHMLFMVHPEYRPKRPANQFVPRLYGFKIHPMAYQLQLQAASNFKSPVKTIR
Sequence of UniProt P61024 (P61024 whole entry, looked up): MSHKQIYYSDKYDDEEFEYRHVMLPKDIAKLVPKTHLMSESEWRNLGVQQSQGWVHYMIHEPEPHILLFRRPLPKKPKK
Sequence of UniProt P24863 (P24863 whole entry, looked up): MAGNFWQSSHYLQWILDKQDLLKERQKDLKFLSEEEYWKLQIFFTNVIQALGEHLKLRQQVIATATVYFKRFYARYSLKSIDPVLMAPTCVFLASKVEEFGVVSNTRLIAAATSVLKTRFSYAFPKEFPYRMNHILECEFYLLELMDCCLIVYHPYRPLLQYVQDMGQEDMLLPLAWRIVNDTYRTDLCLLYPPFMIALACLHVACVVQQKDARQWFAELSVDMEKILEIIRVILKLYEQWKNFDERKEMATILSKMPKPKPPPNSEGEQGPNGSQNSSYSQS

Target | log2 fold change [1] | log2 fold change [2] | log2 fold change [3] | log2 fold change [4] | log2 fold change (entinostat) | log2 fold change (vorinostat) | log2 fold change (silmitasertib) | log2 fold change [5] | log2 fold change (citarinostat) | log2 fold change [6] | log2 fold change (entospletinib)
CLPTM1L (UniProt G5E9Z2) | 0.139 | 0.237 | -0.175 | -0.028 | -0.012 | 0.022 | -0.05 | 0.445 | – | – | –
CHPT1 (UniProt Q8WUD6) | 0 | -0.039 | -0.059 | – | 0.062 | 0.066 | -0.042 | -0.049 | 0.002 | 0.019 | 0.047
COG2 (UniProt Q14746) | -0.07 | -0.513 | -0.487 | – | 0.138 | – | 0.248 | -0.031 | 0.101 | 0.34 | -0.103
C19orf54 (UniProt Q5BKX5) | 0.098 | 0.004 | – | 0.086 | -0.111 | -0.064 | – | -0.05 | -0.09 | -0.121 | 0.17
CIZ1 (UniProt Q9ULV3) | -0.031 | -0.087 | -0.053 | -0.022 | -0.032 | 0.036 | 0.026 | 0.074 | 0.023 | -0.045 | -0.012
COPS4 (UniProt Q9BT78) | 0.015 | 0.009 | -0.032 | 0.036 | 0.01 | 0.027 | -0.035 | -0.01 | 0.031 | 0.027 | 0.003
CELF2 isoform 3 (UniProt O95319) | -0.047 | 0.009 | 0.017 | -0.017 | -0.048 | -0.044 | 0.051 | 0.102 | 0 | -0.021 | 0.009
CLN5 (UniProt O75503) | -0.133 | -0.41 | -0.858 (active) | – | 0.02 | -0.087 | 0.192 | -0.014 | – | – | –
CAV2 (UniProt P51636) | -0.251 | -0.041 | 0.027 | – | -0.088 | 0.147 | 0.106 | – | – | – | –
CORO2A (UniProt Q92828) | 0.069 | -0.027 | -0.287 (active) | -0.085 | -0.061 | 0.027 | -0.019 | – | -0.114 | -0.212 | 0.078
CDC42SE1 (UniProt Q9NRR8) | -0.244 | 0.055 | -0.065 | -0.002 | -0.042 | – | 0.128 | -0.065 | -0.048 | -0.103 | 0.141
CDKN1B (UniProt P46527) | -0.154 | 0.178 | 0.017 | -0.177 | 0.046 | -0.01 | -0.072 | -0.01 | – | – | –
CCNT2 (UniProt O60583) | -0.045 | 0.042 | 0.054 | – | 0.076 | 0.223 | -0.06 | -0.032 | 0.06 | -0.089 | -0.05
CLN8 (UniProt Q9UBY8) | -0.062 | -0.002 | 0.334 | 0 | 0.058 | -0.061 | 0.075 | – | 0.064 | -0.095 | 0.022
CHST10 (UniProt O43529) | 0.059 | 0.023 | -0.142 | – | 0.048 | 0.015 | -0.059 | -0.032 | – | – | –
CCNC (UniProt P24863) | -0.032 | -0.105 | -0.017 | -0.033 | 0.04 | -0.039 | 0.183 | 0.039 | – | – | –

Target | log2 fold change [1] | log2 fold change [2] | log2 fold change [3] | log2 fold change [4] | log2 fold change (entinostat) | log2 fold change (vorinostat) | log2 fold change (silmitasertib) | log2 fold change [5] | log2 fold change (citarinostat) | log2 fold change [6] | log2 fold change (entospletinib)
CRTC2 (UniProt Q53ET0) | -0.814 (active) | -0.001 | -0.13 | 0.038 | 0.004 | – | 0.092 | -0.125 | -0.099 | -0.143 | -0.038
CKS1B (UniProt P61024) | -0.029 | -0.03 | -0.082 | 0.042 | -0.02 | 0.025 | 0.063 | -0.084 | 0.009 | -0.067 | 0
CDK4 (UniProt P11802) | 0.015 | -0.293 | -0.074 | 0.02 | -0.006 | – | 0.193 | 0.184 | 0.076 | 0.005 | -0.069
C9orf72 (UniProt Q96LT7) | 0.028 | -0.041 | -0.148 | -0.009 | -0.011 | 0.232 | -0.067 | -0.011 | – | – | –
CASP9 (UniProt P55211) | 0.059 | -0.234 | – | -0.111 | -0.098 | 0.045 | – | -0.057 | 0.05 | 0.054 | -0.211
CRMP1 isoform 2 (UniProt Q14194) | -0.121 | 0 | – | -0.099 | -0.055 | 0.193 | – | – | – | – | –
CBX5 (UniProt P45973) | -0.066 | -0.027 | -0.025 | -0.106 | 0.025 | 0.113 | -0.016 | -0.073 | 0.041 | -0.021 | 0.01
CNOT2 (UniProt Q9NZN8) | -0.012 | -0.014 | -0.058 | -0.087 | -0.023 | 0.018 | 0.046 | 0.007 | 0.026 | -0.058 | -0.012
CDK1 (UniProt P06493) | -0.036 | 0.004 | -0.068 | -0.047 | 0 | 0.05 | – | -0.079 | 0.051 | -0.032 | -0.024
CEP128 (UniProt Q6ZU80) | -0.182 | -0.029 | 0.095 | -0.234 | -0.112 | – | -0.191 | – | -0.087 | -0.068 | -0.064
CERT isoform 3 (UniProt Q9Y5P4) | -0.323 (active) | -0.103 | -0.101 | -0.045 | -0.008 | -0.025 | 0.034 | 0 | 0.065 | -0.418 (active) | 0.019
COX17 (UniProt Q14061) | -0.002 | 0.017 | -0.088 | 0.052 | 0.048 | -0.077 | 0.119 | -0.141 | – | – | –
CSNK2A1 (UniProt P68400) | -0.062 | 0.014 | 0.007 | 0.05 | -0.015 | 0.046 | – | -0.027 | -0.013 | -0.045 | 0.113
C15orf41 (UniProt Q9Y2V0) | -0.076 | -0.046 | – | -0.061 | -0.01 | 0.069 | – | 0.023 | 0.07 | -0.007 | 0.032
CSNK2B (UniProt P67870) | -0.017 | 0 | 0.006 | 0.084 | -0.008 | 0.021 | 0.377 (active) | -0.011 | 0.036 | -0.02 | 0.077
